Source: PubChem BioAssay AID488969 (Vanderbilt High Throughput Screening Facility, 2010)
The full ranking holds about 110,000 compounds; the median of “z-score” is about -0.1, and the highest 2% start at about 2. The list comes from a sample in which the highest values are over-represented; it also holds similar structures and randomly drawn compounds. Calls of active or inactive are those of the source.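 The calls were made as follows: active = z-score in the third read window above 3 or below -3; inactive = the rest.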

The compounds below were run against Metabotropic glutamate receptor 8 (Rattus norvegicus) (UniProt P70579) (assay: rat mGluR8 modulators via GIRK flux, primary screen, cell-based, thallium flux, HTS (AID 488969)). Settings: HEK293 rat mGluR8, GIRK (G protein-gated inwardly rectifying potassium channel) thallium flux, FluoZin2; at 10 µM; stronger effect = higher value; submaximal glutamate (EC20) added with thallium.
Sequence of Metabotropic glutamate receptor 8 (Rattus norvegicus) (P70579 whole entry, looked up): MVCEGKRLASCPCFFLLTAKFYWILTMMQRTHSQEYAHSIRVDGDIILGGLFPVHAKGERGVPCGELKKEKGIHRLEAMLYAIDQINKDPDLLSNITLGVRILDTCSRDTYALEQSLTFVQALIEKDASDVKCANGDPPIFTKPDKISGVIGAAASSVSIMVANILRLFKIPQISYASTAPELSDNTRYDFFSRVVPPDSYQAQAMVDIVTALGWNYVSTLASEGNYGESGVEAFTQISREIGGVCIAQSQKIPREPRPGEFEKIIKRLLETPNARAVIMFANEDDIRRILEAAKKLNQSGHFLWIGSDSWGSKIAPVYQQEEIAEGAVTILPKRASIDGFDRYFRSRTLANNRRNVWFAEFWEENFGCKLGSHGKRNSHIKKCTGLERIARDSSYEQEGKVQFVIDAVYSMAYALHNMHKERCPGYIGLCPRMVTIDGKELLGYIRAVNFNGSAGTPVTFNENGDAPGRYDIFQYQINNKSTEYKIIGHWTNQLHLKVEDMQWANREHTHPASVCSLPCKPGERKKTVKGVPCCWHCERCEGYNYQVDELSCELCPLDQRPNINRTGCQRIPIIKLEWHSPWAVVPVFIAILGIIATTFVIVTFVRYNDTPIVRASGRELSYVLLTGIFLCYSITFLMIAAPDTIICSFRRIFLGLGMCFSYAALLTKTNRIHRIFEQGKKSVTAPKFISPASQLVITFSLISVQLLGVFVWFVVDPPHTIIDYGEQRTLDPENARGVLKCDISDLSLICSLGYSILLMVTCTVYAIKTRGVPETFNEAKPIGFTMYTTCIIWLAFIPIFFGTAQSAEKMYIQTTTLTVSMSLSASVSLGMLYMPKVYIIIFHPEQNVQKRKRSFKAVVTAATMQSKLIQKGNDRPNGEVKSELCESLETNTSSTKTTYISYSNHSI

| Compound | z-score |
| --- | --- |
| COc1cccc(-c2csc(N3CCN(C(=S)Nc4cccc(Cl)c4)CC3)n2)c1 | 0.143 |
| CC(C)NC(=S)N/N=C/c1cc(Br)ccc1O | 6.43 (active) |
| COc1cccc2cc(C(=O)n3ccc(C)n3)c(=O)oc12 | -1.33 |
| CCOC(=O)C1CCCN(C(=O)COc2ccccc2O)C1 (configuration not stated) | 0.0285 |
| CCC(C)c1c(O)nc(SCC(=O)N2CCOCC2)[nH]c1=O (configuration not stated) | 2.93 |
| Cc1ccc(-c2ccc(CCC(=O)O)n2C(C)C)cc1 | -0.00219 |
| CCCc1nc2ccc(NC(=O)c3cccs3)cc2c(=O)n1Cc1ccc(Cl)cc1 | -0.155 |
| CCn1cc(C2=NC(C)(C)CO2)c2ccccc21 | -0.521 |
| COc1ccc(-n2c(=O)[nH]cc(C(=O)Nc3ccccc3)c2=O)cc1 | 0.241 |
| Cc1noc(C)c1S(=O)(=O)N1CCC(C(=O)N(C)Cc2ccccc2)CC1 | -0.182 |
| O=C1N=C(N2CCOCC2)S/C1=C\c1ccc(-c2ccccc2Cl)o1 | -0.0639 |
| C(=N\n1cnnc1)/c1nc2ccccc2[nH]1 | -0.217 |
| COc1ccc2nc(NC(C)=O)sc2c1 | -0.0562 |
| Clc1ccc(Cc2ccc(SCc3ccccc3)nn2)c(Cl)c1 | 3.48 (active) |
| CC1CCCN(S(=O)(=O)c2ccc(C(=O)Nc3ccccc3-c3nc4ccccc4[nH]3)cc2)C1 (configuration not stated) | -0.205 |
| Cc1nn(C(C)C(=O)NCc2ccccc2)c(C)c1[N+](=O)[O-] (configuration not stated) | 0.375 |
| CCN(CC)S(=O)(=O)c1csc(C(=O)OCC(=O)c2ccccc2)c1 | -0.217 |
| CC(=O)/C=C/c1ccc2ccccc2n1 | 0.038 |
| COc1ccc(C2/C(=C(\O)c3ccc(OC)c(Cl)c3)C(=O)C(=O)N2CCN(C)C)cc1 (configuration not stated) | -0.505 |
| Cc1cc(=O)oc2cc(OCC(=O)OCc3nnc(-c4ccccc4)o3)ccc12 | -0.34 |
| O=S(=O)(c1ccccc1)n1nc(-c2ccccc2)nc1NCc1ccco1 | -0.0427 |
| O=C(CSc1nc2ccc(Cl)cc2[nH]1)Nc1ccc2c(c1)CCC2 | 3.89 (active) |
| O=C(COc1ccccc1)Nc1nnc(-c2ccc3c(c2)CCCC3)o1 | 1.27 |

| Compound | z-score |
| --- | --- |
| CC(C)c1[nH]nc2c1C(c1cccc(OC(=O)N3CCOCC3)c1)C(C#N)=C(N)O2 (configuration not stated) | -1.23 |
| CC(Cc1ccccc1)NC(=O)c1ccc([N+](=O)[O-])cc1 (configuration not stated) | -0.0984 |
| Cc1ccc(OCC(=O)N2N=C(C(F)(F)F)CC2(O)C(C)(C)C)cc1C (configuration not stated) | 3.56 (active) |
| O=C(/C=C/c1c(Cl)cccc1Cl)N1CCN(c2ncccn2)CC1 | -0.303 |
| Nn1c(Cc2cccc3ccccc23)nnc1SCCOc1ccc(Br)cc1 | -0.185 |
| O=C(NC(=S)Nc1ccc(Oc2ccc(Cl)cc2)cc1)c1ccccc1 | 3.94 (active) |
| Cc1ccc2nc(-c3ccc(NC(=S)NC(=O)C(C)C)cc3)sc2c1 | -0.127 |
| CC(C)=C1C2CCC1C1C(=O)N(c3nc(-c4ccc(C(C)C)cc4)c(C)s3)C(=O)C21 (configuration not stated) | -0.0235 |
| COc1c(F)c(F)c(C(=O)Nc2ccc3oc(-c4ccncc4)nc3c2)c(F)c1F | -0.29 |
| COn1c(SC(C)C)nc2ccccc2c1=O | -0.948 |
| CCOC(=O)CN1C(c2ccccc2O)Nc2ccc(Br)cc2C1c1ccccc1 (configuration not stated) | -0.45 |
| CCC(=O)Nc1ccc(NC(=S)Nc2ccccc2)cc1 | -0.362 |
| CCCCN(CC)CCCNC(=O)c1cc2c(=O)n(C)c3ccccc3c2n1C | 2.54 |
| CCCN(Cc1ccccc1)C(=S)Nc1cccc(C(F)(F)F)c1 | -0.985 |
| Cc1sc(NC(=S)NC(=O)C(C)(C)C)c(C(N)=O)c1C | -0.0974 |
| CC(=O)c1c(C(C)=O)c(C)n(CCCCn2c(C)c(C(C)=O)c(C(C)=O)c2C)c1C | -0.0757 |
| COc1cc(-c2nc(-c3ccc(Br)o3)no2)cc(OC)c1OC | -0.294 |
| CCCCn1c(C(C)O)nc2ccccc21 (configuration not stated) | -0.321 |
| CCC(=O)Nc1ccc(N2CCCCC2)cc1 | -0.169 |
| O=C(Cc1c(F)cccc1Cl)N1CCCC1 | 0.183 |
| Cc1ccc(C2C(C=Nc3c(C)n(C)n(-c4ccccc4)c3=O)=C(c3ccccc3)Oc3ccccc32)cc1 (configuration not stated) | -0.137 |
| Cc1cc(N2CCCCCC2)nc2ccccc12 | -0.134 |
| CCOc1nc(C)ccc1-c1noc(-c2ccncc2)n1 | 0.775 |

| Compound | z-score |
| --- | --- |
| C/C(=N\NC(=O)Nc1ccccc1)c1ccc2ccccc2c1 | -0.112 |
| Cc1c(NC(=O)COC(=O)C(c2ccc(Cl)cc2)C(C)C)c(=O)n(-c2ccccc2)n1C (configuration not stated) | -0.457 |
| COc1ccc(C(CCNCc2ccccc2F)c2ccc(F)cc2)cc1 (configuration not stated) | 3.61 (active) |
| O=C(c1cncc(Br)c1)N1CCCc2ccccc21 | 0.0197 |
| O=C(NC(=S)N1CCc2ccccc21)c1ccccc1Br | 11.2 (active) |
| NS(=O)(=O)c1ccc(S(=O)(=O)N2CCCC2)cc1 | 3.11 (active) |
| CCOC(=O)c1cc2n(c1/N=C/N(C)C)-c1ccccc1C2=O | -0.437 |
| Cc1ccc(/C(O)=C/C(=O)C(=O)NNC(=O)C(O)(c2ccccc2)c2ccccc2)cc1 | 2.44 |
| COc1ccccc1NC(=O)C(=O)NNC(=O)c1ccco1 | 2.81 |
| CCOC(=O)N1CCC(N2C(=O)c3ccccc3C2Nc2ccccc2)CC1 (configuration not stated) | -0.126 |
| Cc1ccsc1/C=N/Nc1nc(Cl)c(Cl)cc1Cl | 0.292 |
| CC(=O)C(C)Oc1ccc2c3c(c(=O)oc2c1C)CCCC3 (configuration not stated) | -1.13 |
| CCN(CC)CC(=O)NC12CC3CC(CC(C3)C1)C2 | 2.42 |
| Cc1ccc(S(=O)(=O)N2CCCC2C(=O)O)cc1 (configuration not stated) | 0.451 |
| O=C(NC(=S)Nc1ccc(Br)cn1)c1cncc(Br)c1 | 0.371 |
| O=C1C2C3C=CC([C@@H]2C(=O)N1c1nccs1)C31CC1 (some centres not stated) | -0.0608 |
| COc1cc(C(=S)N2CCC(C(N)=O)CC2)ccc1O | -0.479 |
| Cc1cc(N2CCC(C(=O)NC3CC3)CC2)nc(-c2ccccc2)n1 | 1.41 |
| O=C(NCC1CCCO1)C(c1cccs1)N(Cc1cccs1)C(=O)c1ccc(-c2ccccc2)[nH]1 (configuration not stated) | -0.486 |
| Cc1cc(NC(=O)c2cnc3ccccn3c2=O)no1 | -0.108 |
| CCN(CC)S(=O)(=O)c1ccc(C(=O)NCc2ccc3c(c2)cc(C)n3C)cc1 | -0.388 |
